High-throughput results deposited in PubChem by National Center for Advancing Translational Sciences (NCATS).
MCF10A rerep: A quantitative high throughput screen for small molecules that induce DNA re-replication in MCF 10a normal breast cells | MCF 10A DNA re-replication, Hoechst nuclear intensity, 48 h | Potency, µM (doses to about 46.1 µM), usual class: activators | 2.9% of 350,000 active; further: nearly all actives have a fitted effect of over 50% in size
KB-3-1 tox: qHTS assay for MDR1-selective chemotherapeutics: Primary screen using the parental adenocarcinoma cell KB-3-1; AID 1347075, 2019; 1.4% of 400,000 active; KB-3-1 viability, CellTiter-Glo ATP luminescence, 72 h; Potency, µM (top dose mostly 46.1 µM), actives largely listed as cytotoxic; further: nearly all actives have a fitted effect of over 60% in size
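72 h, 37 °C compound treatment of KB-3-1 parental cells; CellTiter-Glo added, 10 min, luminescence read. Data corrected against DMSO-only plates and normalized before curve fitting.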
TSG101-PTAP inh: qHTS Assay for Iinhibitors of HIV-1 Budding by Blocking the Interaction of PTAP/TSG101; Tumor susceptibility gene 101 protein (Homo sapiens), Q99816; Fluorescence polarization, FITC-PTAP peptide / Tsg101 binding; Potency, µM (series often up to 115 µM), actives largely listed as inhibitors; 340,000 tested, under 10 active; AID 493005, 2010; active means well fitted inhibition curve with a large enough effect in the main read-out, with a control signal flat, not every such curve was filed as active; inconclusive means small, poorly fitted or top-dose-only effect, or effect the other way, or a change in a side signal; inactive means no such curve, though single readings can be large or run the other way
Target sequence (Q99816 whole entry, looked up): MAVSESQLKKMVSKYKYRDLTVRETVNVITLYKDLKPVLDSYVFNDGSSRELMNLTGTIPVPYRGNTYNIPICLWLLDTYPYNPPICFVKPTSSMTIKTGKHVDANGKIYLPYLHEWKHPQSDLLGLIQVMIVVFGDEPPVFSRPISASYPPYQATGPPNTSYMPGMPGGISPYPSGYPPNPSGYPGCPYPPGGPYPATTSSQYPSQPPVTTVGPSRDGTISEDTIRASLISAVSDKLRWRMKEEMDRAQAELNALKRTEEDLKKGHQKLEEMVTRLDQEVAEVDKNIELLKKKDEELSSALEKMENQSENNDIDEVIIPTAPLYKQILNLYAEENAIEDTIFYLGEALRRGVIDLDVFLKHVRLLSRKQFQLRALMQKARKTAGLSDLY
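Tsg101 binding domain (10 uM final) was mixed with compound and a FITC-labeled PTAP peptide (50 nM final) in HEPES pH 7.5 buffer with NaCl, Tween 20, EDTA and TCEP; fluorescence polarization was read after 20 min at r.t.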
SW480 rereplic: A quantitative high throughput screen for small molecules that induce DNA re-replication in SW480 colon adenocarcinoma cells; AID 624297, 2012; Potency, µM (doses to about 46.1 µM), most hits filed as activators; 1.8% of 340,000 active; SW480 DNA re-replication, Hoechst DNA content imaging, 48 h; further: nearly all actives have a fitted effect of over 55% in size
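Readout is total intensity of Hoechst-stained nuclei, excited at 405 nm and collected at 500-530 nm. Compound treatment lasted 48 hr at 37 C in 5% CO2 before staining.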
KB-V1 cytotox: qHTS assay for MDR1-selective chemotherapeutics: Primary screen using the drug-selected MDR subline cells KB-V1; KB-V1 MDR cells viability, CellTiter-Glo, 72 h; Potency, µM (titrated, usually from 46.1 µM), usual class: cytotoxic; 3.4% of 400,000 active; AID 1347076, 2019; further: nearly all actives have a fitted effect of over 60% in size
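Cytotoxicity toward P-gp-expressing KB-V1 cells was determined as loss of CellTiter-Glo luminescence after 72 h at 37 degrees C. Compounds were tested in quantitative HTS format across a concentration range, with curves fitted to normalized data.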
RGS4 inh: Inhibitors of Regulator of G Protein Signaling (RGS) 4: qHTS. AID 504845, 2011. Transcreener GDP fluorescence polarization, RGS4-accelerated GTP hydrolysis. 0.039% of 390,000 active. Potency, µM (series often up to 114 µM), most hits filed as inhibitors. Regulator of G-protein signaling 4 (Homo sapiens), P49798; further: nearly all actives have a fitted effect of over 75% in size
Target sequence (P49798 whole entry, looked up): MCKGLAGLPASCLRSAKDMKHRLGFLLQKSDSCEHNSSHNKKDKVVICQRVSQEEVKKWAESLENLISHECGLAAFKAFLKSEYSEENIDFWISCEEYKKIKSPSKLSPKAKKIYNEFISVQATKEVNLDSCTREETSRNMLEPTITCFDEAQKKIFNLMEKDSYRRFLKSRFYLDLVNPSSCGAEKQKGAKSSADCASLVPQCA
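MLSMR compounds (23 nl, pin-transferred) preincubated 10 min at room temperature with a 500nM (2x) first reagent, then RGS4 at 900nM (2x) plus Transcreener GDP mix added; fluorescence polarization (620/688 nm) read before and after 90 min at 30 °C.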
Numbers stand for hits. Sampled rows, rich in hits. Any-hit rate of the full collection: about 6.6%. Unless noted, the call rests on the fitted dose curve; in most records, active means well fitted curve in the direction sought with a large enough effect; inconclusive means small, poorly fitted or top-dose-only effect, or another doubt; inactive means no such curve, though single readings can be large; an effect the other way counts as inactive or inconclusive.

What do the screens show for `Cc1cccc(N=C2NC(=O)/C(=C\c3cccs3)S2)c1`?
MCF10A rerep: inconclusive; KB-3-1 tox: inactive; TSG101-PTAP inh: inactive; SW480 rereplic: inconclusive; KB-V1 cytotox: inactive; RGS4 inh: inactive

Results for Cc1cc(-c2ccccc2)nc(N/N=C/c2ccc(O)cc2O)n1 ?
MCF10A rerep: inactive; KB-3-1 tox: inconclusive; TSG101-PTAP inh: inactive; SW480 rereplic: inconclusive; KB-V1 cytotox: inconclusive; RGS4 inh: inactive

How did CC(=O)N1CC(=O)N=C1SCC(=O)Nc1nc(-c2ccccc2)c(-c2ccccc2)s1 do in these assays?
MCF10A rerep: 20.6µM; KB-3-1 tox: inactive; TSG101-PTAP inh: inactive; SW480 rereplic: inactive; KB-V1 cytotox: inactive; RGS4 inh: inactive

What do the screens show for `Cc1ccc(CNC(=O)COc2ccc(C(=O)c3ccc(F)cc3)cc2)cc1`?
MCF10A rerep: 16µM; KB-3-1 tox: inconclusive; TSG101-PTAP inh: inactive; SW480 rereplic: inconclusive; KB-V1 cytotox: inconclusive; RGS4 inh: inactive

What do the screens show for `COc1ccc(NC(=O)C(=O)NCCC2CCCCN2S(=O)(=O)c2ccccc2)cc1` (stereo not given)?
MCF10A rerep: inconclusive; KB-3-1 tox: 4.6µM; TSG101-PTAP inh: inactive; SW480 rereplic: 15µM; KB-V1 cytotox: inconclusive; RGS4 inh: inactive

Results for CCN(CC)C(=O)C1CCN(S(=O)(=O)c2ccc3oc4ccccc4c3c2)CC1 ?
MCF10A rerep: inactive; KB-3-1 tox: inactive; TSG101-PTAP inh: inactive; SW480 rereplic: inactive; KB-V1 cytotox: 12µM; RGS4 inh: inactive

Results for COC(=O)/C=C\c1cc(O)ccc1O ?
RGS4 inh: inactive

Results for Cc1cc(C)cc(N(CC(=O)N2CCC(C)CC2)S(=O)(=O)c2ccccc2)c1 ?
MCF10A rerep: inactive; KB-3-1 tox: inactive; TSG101-PTAP inh: inactive; SW480 rereplic: inconclusive; KB-V1 cytotox: 16.4µM; RGS4 inh: inactive

Results for O=C(Nc1ccccc1)N1CCC(c2nc(-c3ccc(S(=O)(=O)N4CCOCC4)cc3)no2)CC1 ?
MCF10A rerep: 1.8µM; KB-3-1 tox: 4.6µM; TSG101-PTAP inh: inactive; SW480 rereplic: 5.8µM; KB-V1 cytotox: 4.1µM; RGS4 inh: inactive

What do the screens show for `CC(C)c1cc(C(C)C)c(S(=O)(=O)N2c3ccccc3[C@@]3(Br)C[C@H]4C(=O)N[C@@H](Cc5ccccc5)C(=O)N4[C@@H]23)c(C(C)C)c1`?
MCF10A rerep: inactive; KB-3-1 tox: 16.4µM; TSG101-PTAP inh: inactive; SW480 rereplic: inconclusive; KB-V1 cytotox: inconclusive; RGS4 inh: inactive

How did COc1cc([N+](=O)[O-])c2ncccc2c1 do in these assays?
RGS4 inh: inactive

What do the screens show for `Cc1cc(C)cc(OCC(=O)Nc2ccccc2N2CCCCC2)c1`?
MCF10A rerep: 8.2µM; KB-3-1 tox: inactive; TSG101-PTAP inh: inactive; SW480 rereplic: inconclusive; KB-V1 cytotox: inactive; RGS4 inh: inactive

What do the screens show for `O=C(CCNC(=O)c1ccccc1Cl)Nc1cccc(S(=O)(=O)N2CCCCC2)c1`?
MCF10A rerep: inactive; KB-3-1 tox: inactive; TSG101-PTAP inh: inactive; SW480 rereplic: inactive; KB-V1 cytotox: inactive; RGS4 inh: inactive

How did Cn1cccc1C(=O)Nc1nc(-c2ccccn2)cs1 do in these assays?
MCF10A rerep: inactive; KB-3-1 tox: 10µM; TSG101-PTAP inh: inactive; SW480 rereplic: inconclusive; KB-V1 cytotox: inconclusive; RGS4 inh: inactive

How did COc1ccc(/C=C2\SC(N3CCc4ccccc4C3)=NC2=O)cc1OC do in these assays?
MCF10A rerep: 3.66µM; KB-3-1 tox: inconclusive; TSG101-PTAP inh: inactive; SW480 rereplic: inactive; KB-V1 cytotox: 11.6µM; RGS4 inh: inactive

Results for COc1ccccc1CCn1cnc(-c2ccc(OC)c(OC)c2)c1C(C)C ?
KB-3-1 tox: inconclusive; KB-V1 cytotox: inactive

How did CCOc1cc(Br)c(C(=O)O)cc1OCC do in these assays?
MCF10A rerep: inactive; KB-3-1 tox: inactive; TSG101-PTAP inh: inactive; SW480 rereplic: inactive; KB-V1 cytotox: inactive; RGS4 inh: inactive

Results for OC(CN1CCCCC1)Cn1c2ccccc2c2ccccc21 (stereo not given) ?
MCF10A rerep: inactive; KB-3-1 tox: inactive; TSG101-PTAP inh: inactive; SW480 rereplic: inactive; KB-V1 cytotox: inactive; RGS4 inh: inactive

Results for CS(=O)(=O)c1ccc(N)c(SSc2cc(S(C)(=O)=O)ccc2N)c1 ?
MCF10A rerep: 3.7µM; KB-3-1 tox: inactive; TSG101-PTAP inh: inactive; SW480 rereplic: inactive; KB-V1 cytotox: inactive; RGS4 inh: inconclusive

Results for Cc1ccccc1Nc1nc(N)nc(CCl)n1 ?
MCF10A rerep: inconclusive; KB-3-1 tox: inconclusive; TSG101-PTAP inh: inactive; SW480 rereplic: inconclusive; KB-V1 cytotox: inactive; RGS4 inh: inactive

Results for O=C(NCc1cccnc1)C(=O)NCC(c1ccco1)N1CCN(c2ccc(F)cc2)CC1 (stereo not given) ?
MCF10A rerep: inactive; KB-3-1 tox: inconclusive; TSG101-PTAP inh: inactive; SW480 rereplic: inactive; KB-V1 cytotox: 2.6µM; RGS4 inh: inactive

Results for O=C(Cc1csc2ccccc12)NCc1cccc(Br)c1 ?
KB-3-1 tox: inactive; KB-V1 cytotox: inactive; RGS4 inh: inactive

What do the screens show for `CCOC(=O)N1CCC(N(CCCOC)C(=O)Nc2cccc(OC)c2)CC1`?
MCF10A rerep: inactive; KB-3-1 tox: inactive; TSG101-PTAP inh: inactive; SW480 rereplic: inactive; KB-V1 cytotox: inactive; RGS4 inh: inactive

Results for CCCCOc1ccc(C(=O)NCC2(N3CCN(C)CC3)CCCCC2)cc1 ?
RGS4 inh: inactive

How did O=C(N/N=C/c1sc2ccccc2c1O)c1cccc2ccccc12 do in these assays?
MCF10A rerep: inconclusive; KB-3-1 tox: inactive; TSG101-PTAP inh: inactive; SW480 rereplic: inconclusive; KB-V1 cytotox: inconclusive; RGS4 inh: inactive

Results for COc1ccc(/C=C2\CCCC3C2=NC(=S)NC3c2ccc(OC)cc2)cc1 (stereo not given) ?
MCF10A rerep: 7.3µM; KB-3-1 tox: inactive; TSG101-PTAP inh: inactive; SW480 rereplic: 18µM; KB-V1 cytotox: inactive; RGS4 inh: inactive

What do the screens show for `CC(C)c1ccc(S(=O)(=O)c2nnn3c2nc(N2CCCCC2)c2ccccc23)cc1`?
MCF10A rerep: inactive; KB-3-1 tox: inactive; TSG101-PTAP inh: inactive; SW480 rereplic: inactive; KB-V1 cytotox: inactive; RGS4 inh: inactive

What do the screens show for `CCOC(=O)N1CCC(NC(=O)c2cnn(-c3cccc(F)c3)c2-n2cccc2)CC1`?
KB-3-1 tox: inactive; KB-V1 cytotox: inactive; RGS4 inh: inactive
